As a reminder, the AC50 is the concentration at which the activity in the assay is half-maximal.

The text below walks through data of PubChem BioAssay (EPA / NIEHS).

Several values for one entry are separate records, joined by “and”; a condition that tells them apart may be missing. Equal values may be shown once. Results filed as inconclusive are left out. A structure can be active in one record and inactive in another. Activity calls are given as the source filed them. Rule for the calls, unless noted: active = hit-call score of the fitted dose curve at least 0.9, where 1 is the maximum; inactive = score below 0.9.

Read-out in test [1]: Interleukin-10 (IL10), IL10 (gene 3586)
The test can be described thus: BSK_IMphg_IL10: BioMAP Diversity Plus: IMphg Assay for Interleukin-10 (IL10) Biomarker Activity (AID 2284294). The following applies: primary human endothelial cells with macrophages. The gist of the method: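 Human venular endothelial cells cocultured with macrophages, dosed 24 h; IL-10 measured by ELISA, activity relative to DMSO. Cytotoxicity assessed in parallel cultures by sulforhodamine B total-protein staining.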

Test [2] is described as follows: BSK_IMphg_SRB.Mphg: Macrophage Viability Assessment in the BioMAP Diversity Plus: IMphg Assay (AID 2284295). The following applies: primary human endothelial cells with macrophages. In a few lines:
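Venular endothelial cells co-cultured with macrophages, read 24 h after dosing. Total protein measured by 0.1% SRB staining after 10% TCA fixation, absorbance at 560 nm. Fitted in positive direction against DMSO baseline.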

Read-out in test [3]: Thrombomodulin, THBD (gene 7056)
The test can be described thus: BSK_LPS_Thrombomodulin: BioMAP Diversity Plus: LPS Assay for Thrombomodulin Biomarker Activity (AID 2284296). The following applies: primary human HUVEC with PBMC. The gist of the method: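 Human umbilical vein endothelial cells co-cultured with PBMC and stimulated with LPS; cell-surface thrombomodulin measured by ELISA 24 hours after compound. Gain or loss versus DMSO; cytotoxicity checked by SRB staining in parallel cultures.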

Read-out in the next test: CD69, CD69 (gene 969)
The test can be described thus: BSK_LPS_CD69: BioMAP Diversity Plus: LPS Assay for CD69 Biomarker Activity (AID 2284303). Particulars: primary human HUVEC with PBMC. In a few lines:
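Human umbilical vein endothelial cells co-cultured with PBMC under LPS stimulation, chemical exposure 24 h; cell-surface CD69 measured by ELISA and fitted in the positive direction versus DMSO.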

Test [4] can be described thus: IUF_NPC2c_oligodendrocyte_migration_120hr: Leibniz Research Institute for Environmental Medicine (IUF) 120-hour Neural Progenitor Cell Migration Assay for Oligodendrocyte Migration (NPC2c) (AID 2284297).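 Note: O4-positive oligodendrocyte migration distance divided by radial glia migration distance.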 The gist of the method: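 Human fetal cortex-derived neural progenitor spheres (0.3 mm) were plated on poly-D-lysine/laminin in N2 differentiation medium and exposed to 7 concentrations for 120 h, with half-medium renewal at day 3. Oligodendrocyte migration distance was normalized to radial glia migration, relative to DMSO.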

A short description of test [5]: IUF_NPC2a_radial_glia_migration_120hr: Leibniz Research Institute for Environmental Medicine (IUF) 120-hour Neural Progenitor Cell Migration Assay for Radial Glia Migration (NPC2a) (AID 2284298). In a few lines: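 Single 0.3 mm primary human fetal-cortex (GW 16-19) NPC spheres were plated on poly-D-lysine/laminin in N2 differentiation medium and exposed from day 0 for 120 h, half-medium refreshed day 3. Migration distance came from Hoechst nuclei-density imaging, relative to DMSO.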

The nature of test [6]: IUF_NPC2a_radial_glia_migration_72hr: Leibniz Research Institute for Environmental Medicine (IUF) 72-hour Neural Progenitor Cell Migration Assay for Radial Glia Migration (NPC2a) (AID 2284299). The gist of the method: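 Primary hNPC spheres, fetal brain GW 16-19, on PDL/laminin; DMEM/F12 3:1 + 1% N2. Compound dosed day 0, 7 conc. + SC, half-medium refresh day 3. 72 h brightfield, migration distance core-to-front (um), 4 directions averaged.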

Test [7] in a line: IUF_NPC2b_neuronal_migration_120hr: Leibniz Research Institute for Environmental Medicine (IUF) 120-hour Neural Progenitor Cell Migration Assay for Neuron Migration (NPC2b) (AID 2284300). In a few lines:
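Primary human fetal cortex neural progenitor spheres (0.3 mm) plated on poly-D-lysine/laminin in N2 differentiation medium, exposed 120 h with half-medium refresh at day 3. TUBB3-stained neuron distance from sphere core, normalized to radial glia migration, versus DMSO.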

Test [8] is described as follows: IUF_NPC3_neuronal_differentiation_120hr: Leibniz Research Institute for Environmental Medicine (IUF) 120-hour Neuronal Differentiation Assay (NPC3) (AID 2284301). The gist of the method: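 Single 0.3 mm neurospheres from human fetal cortex were plated in differentiation medium containing test compound. Medium was half-replaced on day 3. After 120 h cells were fixed, immunostained and imaged, and neuronal fraction was scored against DMSO control.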

Test [9] can be described thus: IUF_NPC4_neurite_length_120hr: Leibniz Research Institute for Environmental Medicine (IUF) 120-hour Neuronal Morphology Assay for Neurite Length (NPC4) (AID 2284302). In a few lines: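 Read-out is mean neurite length in µm of TUBB3-positive neurons, skeletonized from high-content fluorescence images after 120 h. Single 0.3 mm primary human neural progenitor spheres differentiated on poly-D-lysine/laminin under continuous compound exposure; DMSO was baseline.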

Test [10] is described as follows: IUF_NPC5_oligodendrocyte_differentiation_120hr: Leibniz Research Institute for Environmental Medicine (IUF) 120-hour Oligodendrocyte Differentiation Assay (NPC5) (AID 2284304; active = hit-call score of the fitted dose curve at least 0.9, where 1 is the maximum;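 note: primary human fetal neural progenitor spheres plated to migrate and differentiate; share of O4-positive cells among Hoechst nuclei found by CNN image analysis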). The gist of the method:
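Primary human fetal (GW 16-19) neural progenitor spheres (0.3 mm) plated on poly-D-lysine/laminin in N2 differentiation medium, exposed from day 0 for 120 h with half-medium refresh at day 3; O4-positive cells as percent of Hoechst nuclei, CNN-identified, versus DMSO.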

The nature of test [11]: IUF_NPC4_neurite_area_120hr: Leibniz Research Institute for Environmental Medicine (IUF) 120-hour Neuronal Morphology Assay for Neurite Area (NPC4) (AID 2284305; active = hit-call score of the fitted dose curve at least 0.9, where 1 is the maximum). The gist of the method:
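Neurite area is read out as the mean pixel area, excluding nuclei, of skeletonized TUBB3-positive neurons imaged after 120 h. Primary human neural progenitor spheres differentiated on poly-D-lysine/laminin with compound present from day 0. Activity was referenced to DMSO controls.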

Test [12] can be described thus: IUF_NPC2-5_cytotoxicity_72hr: Cytotoxicity Assessment at 72 hours in the Leibniz Research Institute for Environmental Medicine (IUF) Neural Progenitor Cell Migration and Differentiation Assay for Cytotoxicity (NPC2-5) (AID 2284306; active = hit-call score of the fitted dose curve at least 0.9, where 1 is the maximum;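 note: LDH release into supernatant measured by resorufin fluorescence marking membrane damage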). The gist of the method:
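Membrane integrity loss was scored from fluorescence (RFU) of resorufin generated by LDH in culture supernatant, 72 h after dosing. Differentiating human progenitor spheres received seven serial compound concentrations alongside a solvent control.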

Test [13] can be described thus: IUF_NPC2-5_cytotoxicity_120hr: Cytotoxicity Assessment at 120 hours in the Leibniz Research Institute for Environmental Medicine (IUF) Neural Progenitor Cell Migration and Differentiation Assay (NPC2-5) (AID 2284307; active = hit-call score of the fitted dose curve at least 0.9, where 1 is the maximum;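 for AC50: LDH released into supernatant as membrane damage marker via resorufin fluorescence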). In a few lines:
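Human fetal neural progenitor spheres (0.3 mm, GW 16-19 cortex) were plated on poly-D-lysine/laminin in N2 differentiation medium and exposed for 120 h, with half-medium refresh at day 3. LDH release into supernatant was read by resorufin fluorescence.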

Test [14] can be described thus: IUF_NPC2-5_cell_number_120hr: Cell Number Assessment at 120 hours in the Leibniz Research Institute for Environmental Medicine (IUF) Neural Progenitor Cell Migration and Differentiation Assay (NPC2-5) (AID 2284308).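 Note: count of Hoechst-stained nuclei in migration zone around plated human neural progenitor spheres.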 In a few lines:
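Primary human fetal neural progenitor spheres (GW 16-19, 0.3 mm) plated on poly-D-lysine/laminin in N2 differentiation medium, exposed from day 0 for 120 h with half-medium refresh at day 3; Hoechst-positive nuclei counted in migration area versus DMSO control.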

A short description of test [15]: VALA_TUBHUV_Agonist_CellCount: Viability Assessment in the VALA Sciences human Umbilical Vein Endothelial Tubule Formation (TUBHUV) Agonism Assay (AID 2284309; active = hit-call score of the fitted dose curve at least 0.9, where 1 is the maximum). The gist of the method: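 HUVEC co-cultured 1:3 with HDF for 3 days in 10 ng/ml VEGF, then compounds added in VEGF medium for a further 3 days (72 h). Nuclear-stain/CD31 imaging cell count. Positive-direction fit versus 0.1% DMSO vehicle.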

A short description of test [16]: VALA_TUBHUV_Antagonist_CellCount: Viability Assessment in the VALA Sciences human Umbilical Vein Endothelial Tubule Formation (TUBHUV) Antagonism Assay (AID 2284310; active = hit-call score of the fitted dose curve at least 0.9, where 1 is the maximum). The gist of the method:
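HUVEC co-cultured with HDF (1:3) 3 days in 10 ng/ml VEGF, then 3 days with compounds in VEGF medium. Fixed, nuclear stain and CD31 immunofluorescence, imaged; cell counts fitted versus 0.1% DMSO, loss of signal read as lower viability.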

The nature of test [17]: VALA_TUBIPS_Agonist_TubuleLength: VALA Sciences human iPS-derived Endothelial Tubule Formation (TUBIPS) Agonism Assay (AID 2284311; active = hit-call score of the fitted dose curve at least 0.9, where 1 is the maximum). In a few lines:
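Human iPS-derived endothelial cells were exposed to compound for 72 h. Tubule formation was imaged by high-content fluorescence and scored as gain of signal relative to DMSO vehicle (agonist mode).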

The nature of test [18]: IUF_NPC2-5_viability_120hr: Viability Assessment at 120 hours in the Leibniz Research Institute for Environmental Medicine (IUF) Neural Progenitor Cell Migration and Differentiation Assay (NPC2-5) (AID 2284312). In a few lines:
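Alamar blue resorufin fluorescence read after 5 days of differentiation, with compound present from day 0 and replenished at day 3. Primary hNPC spheres on laminin-coated plates, 37C; seven concentrations plus solvent control, fitted against DMSO.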

The nature of test [19]: VALA_TUBIPS_Antagonist_TubuleLength: VALA Sciences human iPS-derived Endothelial Tubule Formation (TUBIPS) Antagonist Assay (AID 2284313; active = hit-call score of the fitted dose curve at least 0.9, where 1 is the maximum). The gist of the method: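 Cells grown 3 days with 10 ng/ml VEGF, then exposed to compounds in VEGF medium for another 3 days. After fixation, nuclear stain and CD31 immunofluorescence imaging gave mean total tubule length against 0.1% DMSO; suramin (100 uM) inhibition control.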

`OC(O)(C(F)C(O)(O)C(F)(F)F)C(F)(F)F`: in [1], the AC50 is 25 µM (active) and 22.2 µM (active). The outcome in [2] is “inactive”; in test [3], “inactive”; in the test with CD69, CD69 (gene 969), “inactive”.
As for `Cn1cc[nH]c1=S`, the compound was classed as inactive in [4], in test [5], in test [6], in test [7], in [8] and in [9]. The compound was classed as inactive in test [10], in [11], in [12], in test [13], in test [14] and in test [15]. Besides, the call in test [16], in test [17] and in test [18] was inactive.
Regarding `FC(F)(F)C(F)(F)C(F)(F)C(F)(F)C(F)(F)C(F)(F)I`, the outcome in test [1] is “inactive”; in test [2] it was “inactive”; in [3] it was “inactive”; with CD69, CD69 (gene 969), “inactive”.
Turning to `O=C(Cl)C(F)(F)C(F)(F)C(F)(F)C(=O)Cl`, the outcome in test [1] is “inactive”; in test [2] it was “inactive”; in [3] it was “inactive”; in the test with CD69, CD69 (gene 969), “inactive”.
Regarding `C[Si](C)(C)C(F)(F)C(F)(F)C(F)(F)F`, the outcome in [1] is “inactive”; in test [2], “inactive”; in test [3] it was “inactive”; with CD69, CD69 (gene 969), “inactive”.
On to `OCCC(F)(F)C(F)(F)C(F)(F)C(F)(F)F`, for which the outcome in test [1] is “inactive”; in [2] it was “inactive”; in test [3], “inactive”; with CD69, CD69 (gene 969) it was “inactive”.
As to `NCC(F)(F)C(F)(F)C(F)(F)C(F)(F)F`, the outcome in test [1] was “inactive”; in test [2], “inactive”; in test [3] it was “inactive”; with CD69, CD69 (gene 969), “inactive”.
With `CCCC(CCC)C(=O)O`, the outcome in [4], in test [7], in [11], in [16], in test [17] and in [19] was inactive. Besides, the AC50 in test [6] is 1330 µM (active); in test [8] it was 2200 µM (active); in [9], 2180 µM (active); in test [10] it was 999 µM (active); in [13], 1400 µM (active); in test [14], 2210 µM (active). Further, in test [18], the AC50 was 1030 µM (active).
For `CCN(CC)C(=S)SSC(=S)N(CC)CC`, the result in [17] was inactive.
For the compound `FC(F)=C(F)C(F)(F)C(F)(F)C(F)(F)C(F)(F)C(F)(F)C(F)(F)F`, the outcome was “inactive” in test [1]; “inactive” in test [2]; “inactive” in test [3]; “inactive” in the test with CD69, CD69 (gene 969).
As for `FC(F)C(F)(F)COCC1CO1` (centres undefined), the outcome in [1] was “inactive”; in test [2], “inactive”; in [3], “inactive”; with CD69, CD69 (gene 969) it was “inactive”.
For the compound `FC(F)(F)COC(OCC(F)(F)F)OCC(F)(F)F`, the outcome in test [1] was “inactive”; in [2], “inactive”; in [3], “inactive”; with CD69, CD69 (gene 969), “inactive”.
Regarding `OCCNCCO`, the call in test [15] and in test [16] was inactive.
Consider `Nc1ccn([C@@H]2O[C@H](CO)[C@@H](O)[C@@H]2O)c(=O)n1`, for which the compound was called inactive in [4], in test [5], in test [6], in test [7], in [9] and in test [11]. For the same compound, in test [18], the compound was classed as inactive. Further, the AC50 in [8] was 0.0137 µM (active); in [12] it was 0.237 µM (active); in test [13], 0.0802 µM (active); in test [14], 0.743 µM (active).
As for `O=S(=O)(O)CCC(F)(F)C(F)(F)C(F)(F)C(F)(F)C(F)(F)C(F)(F)F`, the outcome in test [1] is “inactive”; in test [2], “inactive”; in test [3] it was “inactive”; in the test with CD69, CD69 (gene 969) it was “inactive”. In addition, the AC50 was 0.227 µM (active) in [3] and 9.47 µM (active) with CD69, CD69 (gene 969).
